Laboratory results taken from PubChem BioAssay (EPA / NIEHS).
The source made the active and inactive calls. How the source made its calls: active means hit-call score of the fitted dose curve at least 0.9, where 1 is the maximum; inactive means score below 0.9.

Key:
[1] = ATG_CRE_CIS: Attagene CIS-FACTORIAL HepG2 Assay for human cAMP Responsive Element (CRE) binding protein 3 (AID 2282926); settings: HepG2 CRE cis-reporter, Attagene multiplexed mRNA; actives raise or lower the signal
Method in brief: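 Cells carrying cis-regulated reporter constructs respond through their own endogenous factors. After 24 h treatment, RNA is reverse-transcribed, amplified, labelled and sized by capillary electrophoresis; up- and down-regulation are both scored against vehicle.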

[2] = biological target: CCAAT/enhancer-binding protein beta (Homo sapiens) (UniProt P17676); experiment: ATG_C_EBP_CIS: Attagene CIS-FACTORIAL HepG2 Assay for human CCAAT/Enhancer Binding Protein (C/EBP) beta (AID 2282927); settings: HepG2 Attagene cis-factorial transcription factor reporter; actives raise or lower the signal
Sequence of CCAAT/enhancer-binding protein beta (Homo sapiens) (P17676 whole entry, looked up): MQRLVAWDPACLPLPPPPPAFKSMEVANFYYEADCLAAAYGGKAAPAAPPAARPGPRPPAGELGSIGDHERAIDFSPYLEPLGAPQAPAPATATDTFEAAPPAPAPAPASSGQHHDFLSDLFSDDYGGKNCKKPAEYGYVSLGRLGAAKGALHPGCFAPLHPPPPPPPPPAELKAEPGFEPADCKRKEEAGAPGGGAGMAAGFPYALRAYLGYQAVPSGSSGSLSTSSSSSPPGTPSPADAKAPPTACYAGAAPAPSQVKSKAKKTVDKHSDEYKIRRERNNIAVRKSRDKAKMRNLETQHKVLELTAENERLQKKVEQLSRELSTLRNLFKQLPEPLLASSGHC
Method in brief: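 Endogenous transcription factor activity in human liver HepG2 cells is inferred from induction of a CEBPB-linked reporter mRNA. Exposure lasts 24 h; activity is fitted in both directions relative to DMSO.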

[3] = ATG_CMV_CIS: Attagene CIS-FACTORIAL HepG2 Assay for human CMV (Internal Marker) (AID 2282928); settings: HepG2 CMV promoter reporter, transcription factor profiling; actives raise or lower the signal;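 further: endpoint acts as a background internal control marker rather than a target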
Method in brief: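 Reporter transcripts from transfected HepG2 cells are isolated after 24 h of chemical dosing, reverse-transcribed and amplified. Fragments labeled with 6-FAM are cut with HpaI and quantified by capillary electrophoresis; DMSO defines baseline.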

[4] = ATG_DR4_LXR_CIS: Attagene CIS-FACTORIAL HepG2 Assay for human Liver X Receptor (LXR), DR4 submotif (AID 2282929); settings: HepG2 Attagene DR4 cis-reporter, mRNA transcription; actives raise or lower the signal
Method in brief: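 HepG2 cells transiently transfected with cis-promoter-driven multiplexed reporter units (DR4 element) were dosed for 24 h. Reporter mRNA was quantified by RT-PCR, fluorescent primer extension, HpaI digestion and capillary electrophoresis; bidirectional fitting versus DMSO baseline.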

[5] = biological target: Aryl hydrocarbon receptor (Homo sapiens) (UniProt P35869); experiment: ATG_Ahr_CIS: Attagene CIS-FACTORIAL HepG2 Assay for human Aryl Hydrocarbon Receptor (Ahr) (AID 2282930); settings: HepG2 AhR cis-factorial reporter transcription; actives raise or lower the signal
Sequence of Aryl hydrocarbon receptor (Homo sapiens) (P35869 whole entry, looked up): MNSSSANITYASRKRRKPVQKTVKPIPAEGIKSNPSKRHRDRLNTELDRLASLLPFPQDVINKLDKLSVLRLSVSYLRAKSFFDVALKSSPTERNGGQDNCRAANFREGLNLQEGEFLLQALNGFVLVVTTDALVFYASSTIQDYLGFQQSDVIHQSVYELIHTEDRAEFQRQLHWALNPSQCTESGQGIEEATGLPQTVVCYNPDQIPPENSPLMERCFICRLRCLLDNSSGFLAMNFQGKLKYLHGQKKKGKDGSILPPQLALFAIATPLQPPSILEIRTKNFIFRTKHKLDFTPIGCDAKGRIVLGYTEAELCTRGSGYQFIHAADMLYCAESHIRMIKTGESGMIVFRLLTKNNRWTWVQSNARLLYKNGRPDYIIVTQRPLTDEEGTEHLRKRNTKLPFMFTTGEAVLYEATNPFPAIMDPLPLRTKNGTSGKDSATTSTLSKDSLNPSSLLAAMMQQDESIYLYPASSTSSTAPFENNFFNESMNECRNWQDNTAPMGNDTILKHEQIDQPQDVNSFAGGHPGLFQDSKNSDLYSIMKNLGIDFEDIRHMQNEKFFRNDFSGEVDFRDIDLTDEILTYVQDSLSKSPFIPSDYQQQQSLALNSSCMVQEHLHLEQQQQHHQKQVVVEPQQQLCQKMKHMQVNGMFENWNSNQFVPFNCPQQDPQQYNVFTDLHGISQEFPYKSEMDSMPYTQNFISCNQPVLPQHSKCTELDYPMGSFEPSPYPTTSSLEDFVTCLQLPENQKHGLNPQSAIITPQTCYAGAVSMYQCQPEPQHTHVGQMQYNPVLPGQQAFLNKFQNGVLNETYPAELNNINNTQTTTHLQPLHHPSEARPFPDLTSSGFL
Method in brief: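 Transient MRTU transfection of HepG2 → 24 h compound exposure → total RNA, oligo(dT) RT → PCR, 6-FAM extension, HpaI cut → CE fluorescence. DMSO = baseline; bidirectional curve fit.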

[6] = ATG_AP_1_CIS: Attagene CIS-FACTORIAL HepG2 Assay for human Activator Protein 1 (AP-1) (AID 2282931); settings: HepG2 Attagene cis-factorial AP-1 reporter mRNA; actives raise or lower the signal
Method in brief: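 HepG2 cells transiently transfected with cis-element-driven multiplex reporter units; 24 h compound exposure. Reporter mRNA quantified by RT-PCR, FAM-labelled fragments resolved by capillary electrophoresis; bidirectional fit versus DMSO baseline.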

[7] = ATG_AP_2_CIS: Attagene CIS-FACTORIAL HepG2 Assay for human Activator Protein 2 (AP-2) (AID 2282932); settings: HepG2 AP-2 cis-reporter, Attagene transcription factor profiling; actives raise or lower the signal
Method in brief: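 Transiently transfected HepG2 cells are exposed to chemical for 24 h. Reporter transcripts are then measured as fluorescence following RT-PCR and capillary separation, and gain- or loss-of-signal is fitted relative to DMSO.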

[8] = ATG_BRE_CIS: Attagene CIS-FACTORIAL HepG2 Assay for human Bone Morphogenetic Protein (BMP) Response Element (BRE) (AID 2282933); settings: HepG2 BMP response element reporter, Attagene transcription factor profiling; actives raise or lower the signal
Method in brief: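 Endogenous transcription factor activity at a BMP response element was monitored in transfected HepG2 cells 24 h after dosing. Fluorescent RT-PCR products were resolved by capillary electrophoresis, and activity was fitted in both directions versus DMSO.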

[9] = biological target: Transcription factor E2F1 (Homo sapiens) (UniProt Q01094); experiment: ATG_E2F_CIS: Attagene CIS-FACTORIAL HepG2 Assay for human E2F Transcription Factor 1 (AID 2282935); settings: HepG2 Attagene cis-reporter, E2F reporter RNA transcripts; actives raise or lower the signal
Sequence of Transcription factor E2F1 (Homo sapiens) (Q01094 whole entry, looked up): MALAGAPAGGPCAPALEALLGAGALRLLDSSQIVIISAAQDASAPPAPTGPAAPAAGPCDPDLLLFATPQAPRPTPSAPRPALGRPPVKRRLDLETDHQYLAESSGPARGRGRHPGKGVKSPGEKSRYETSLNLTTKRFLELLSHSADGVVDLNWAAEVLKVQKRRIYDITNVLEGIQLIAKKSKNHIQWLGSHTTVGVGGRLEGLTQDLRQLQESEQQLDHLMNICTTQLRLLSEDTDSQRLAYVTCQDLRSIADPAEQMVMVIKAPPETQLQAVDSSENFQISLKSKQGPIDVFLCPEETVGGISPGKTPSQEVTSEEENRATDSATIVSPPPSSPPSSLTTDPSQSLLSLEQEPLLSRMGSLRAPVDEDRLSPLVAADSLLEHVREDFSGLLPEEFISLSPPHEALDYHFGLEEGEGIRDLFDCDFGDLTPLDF
Method in brief: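 Fluorescent RT-PCR products, digested with HpaI for 2 h at 37 C, are separated by capillary electrophoresis. Source RNA comes from transfected HepG2 cultures treated for 24 h.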

[10] = ATG_E_Box_CIS: Attagene CIS-FACTORIAL HepG2 Assay for human Enhancer Box (E-box) (AID 2282936); settings: HepG2 E-box cis-reporter transcription, actives raise or lower the signal
Method in brief: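 Fluorescent reporter fragments separated by capillary electrophoresis gave the signal; mRNA came from HepG2 cells transfected with cis-element reporters and treated 24 h. Curves fitted bidirectionally relative to DMSO controls.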

[11] = ATG_M_61_CIS: Attagene CIS-FACTORIAL HepG2 Assay for M61 Transcription Factor (Internal Marker) (AID 2282937); settings: HepG2 Attagene CIS-FACTORIAL M61 internal marker reporter; actives raise or lower the signal
Method in brief: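 HepG2 cells transiently transfected with cis-element-driven multiple reporter transcription units, dosed for 24 h. Reporter mRNA measured by RT-PCR, 6-FAM primer-extension labelling, HpaI digestion and capillary electrophoresis; bidirectional fit versus DMSO baseline.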

[12] = ATG_EGR_CIS: Attagene CIS-FACTORIAL HepG2 Assay for human Early Growth Response 1 (EGR1) (AID 2282938); settings: HepG2 Attagene CIS-FACTORIAL EGR reporter mRNA; actives raise or lower the signal
Method in brief: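 HepG2 cells transiently transfected with cis-promoter-driven multiplexed reporter transcription units; reporter mRNA measured 24 h after compound dosing by RT-PCR, 6-FAM primer extension, HpaI digestion and capillary electrophoresis. Bidirectional fit versus DMSO baseline.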

[13] = ATG_M_19_CIS: Attagene CIS-FACTORIAL HepG2 Assay for M19 Transcription Factor (Internal Marker) (AID 2282939); settings: HepG2 Attagene CIS-FACTORIAL M19 internal marker reporter; actives raise or lower the signal
Method in brief: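 Background-control endpoint from a multiplexed HepG2 reporter panel. Cells carrying cis-regulated reporter constructs are treated 24 h, then reporter transcripts are amplified, fluorescently labelled and sized by capillary electrophoresis. DMSO defines baseline.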

[14] = ATG_ERE_CIS: Attagene CIS-FACTORIAL HepG2 Assay for Estrogen Response Element (ERE) (AID 2282940); settings: HepG2 ERE cis-reporter, Attagene RNA transcript; actives raise or lower the signal
Method in brief: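 Cells used were human hepatoma HepG2, transfected with multiple reporter transcription units under cis-regulatory promoters. Reporter mRNA, read 24 h post-dosing via fluorescent RT-PCR products on capillary electrophoresis, was fitted bidirectionally relative to DMSO.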

[15] = ATG_Ets_CIS: Attagene CIS-FACTORIAL HepG2 Assay for human Erythroblast Transformation Specific (ETS) (AID 2282941); settings: HepG2 ETS cis-reporter transcription, actives raise or lower the signal
Method in brief: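 Bidirectional fit versus DMSO of reporter mRNA signal, detected by RT-PCR and capillary electrophoresis in HepG2 cells transiently transfected with cis-element reporters and dosed 24 h.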

[16] = biological target: Hepatocyte nuclear factor 3-beta (Homo sapiens) (UniProt Q9Y261); experiment: ATG_FoxA2_CIS: Attagene CIS-FACTORIAL HepG2 Assay for human Forkhead box A2 (FOXA2) (AID 2282942); settings: HepG2 cis-reporter transcription factor activity, 24 h; actives raise or lower the signal
Sequence of Hepatocyte nuclear factor 3-beta (Homo sapiens) (Q9Y261 whole entry, looked up): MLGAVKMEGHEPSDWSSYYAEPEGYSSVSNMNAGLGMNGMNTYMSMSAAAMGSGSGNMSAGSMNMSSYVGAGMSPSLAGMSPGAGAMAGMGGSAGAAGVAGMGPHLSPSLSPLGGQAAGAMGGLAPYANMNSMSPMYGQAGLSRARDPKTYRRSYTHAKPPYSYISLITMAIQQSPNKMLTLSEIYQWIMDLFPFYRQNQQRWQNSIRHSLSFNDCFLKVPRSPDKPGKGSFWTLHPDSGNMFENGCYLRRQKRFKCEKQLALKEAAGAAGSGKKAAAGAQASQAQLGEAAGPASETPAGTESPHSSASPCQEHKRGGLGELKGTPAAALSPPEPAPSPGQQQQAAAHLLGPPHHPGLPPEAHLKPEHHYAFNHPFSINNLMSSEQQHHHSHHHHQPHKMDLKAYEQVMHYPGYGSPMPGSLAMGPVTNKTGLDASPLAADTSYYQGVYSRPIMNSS
Method in brief: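 HepG2 cells transiently transfected with multiple cis-regulated reporter transcription units, dosed for 24 h. Reporter mRNA measured by RT-PCR, 6-FAM labelling, HpaI digestion and capillary electrophoresis; bidirectional fitting against DMSO baseline.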

[17] = ATG_FoxO_CIS: Attagene CIS-FACTORIAL HepG2 Assay for human Forkhead box O (FoxO) (AID 2282943); settings: HepG2 Attagene cis-reporter, FoxO element, mRNA; actives raise or lower the signal
Method in brief: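 HepG2, transient MRTU transfection (cis element, endogenous TFs). Dose 24 h. TriZol RNA → oligo(dT) RT → PCR → 6-FAM primer extension → HpaI cut → CE. Gain/loss vs DMSO.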

[18] = ATG_GATA_CIS: Attagene CIS-FACTORIAL HepG2 Assay for human GATA Binding Protein (AID 2282944); settings: HepG2 GATA cis-element reporter, Attagene multiplex mRNA; actives raise or lower the signal
Method in brief: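 Endogenous transcription factor activity was captured through cis-promoter-driven reporters in transfected HepG2 cells. After 24 h exposure, reporter transcripts were quantified by RT-PCR with fluorescent capillary electrophoresis, and responses fitted both directions against DMSO.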

[19] = ATG_GLI_CIS: Attagene CIS-FACTORIAL HepG2 Assay for human Zinc Finger Protein GLI1 (AID 2282945); settings: HepG2, Attagene cis-factorial reporter mRNA, GLI element; actives raise or lower the signal
Method in brief: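 Bidirectional curve fits relative to DMSO, using reporter mRNA levels from RT-PCR plus capillary electrophoresis. Cells were HepG2 transiently carrying cis-regulated reporter constructs, harvested 24 h after dosing.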

In the case of `O=C(COc1ccc(Cl)cc1)N1CCN(Cc2ccc3c(c2)OCO3)CC1`, the outcome [1] is reported as “inactive”, the outcome [2] is reported as “inactive” and the AC50 [3] is reported as 24.9 µM (active). For the same compound, the outcome [4] was “inactive”, the outcome [5] was “inactive” and the outcome [6] was “inactive”. For the same compound, the outcome [7] was “inactive”, the AC50 [8] was 93.6 µM (active) and the outcome [9] was “inactive”. The outcome [10] was “inactive”, the outcome [11] was “inactive” and the AC50 [12] was 32.1 µM (active). The outcome [13] was “inactive”, the outcome [14] was “inactive” and the outcome [15] was “inactive”. For the same compound, the outcome [16] was “inactive”, the outcome [17] was “inactive” and the outcome [18] was “inactive”. For the same compound, the outcome [19] was “inactive”.

For `CCCC1CCC(=O)O1` (configuration not stated), the outcome [1] was “inactive”, the outcome [2] was “inactive” and the outcome [3] was “inactive”. The outcome [4] was “inactive”, the AC50 [5] was 10.2 µM (active) and the outcome [6] was “inactive”. The outcome [7] was “inactive”, the outcome [8] was “inactive” and the outcome [9] was “inactive”. The outcome [10] was “inactive”, the outcome [11] was “inactive” and the outcome [12] was “inactive”. For the same compound, the outcome [13] was “inactive”, the outcome [15] was “inactive” and the outcome [16] was “inactive”. The outcome [17] was “inactive”, the outcome [18] was “inactive” and the outcome [19] was “inactive”.

With `Nc1ccc(S(=O)(=O)O)c(N)c1` the outcome [1] was “inactive”, the outcome [2] was “inactive” and the outcome [3] was “inactive”. For the same compound, the outcome [4] was “inactive”, the outcome [5] was “inactive” and the outcome [6] was “inactive”. For the same compound, the outcome [7] was “inactive”, the outcome [8] was “inactive” and the outcome [9] was “inactive”. The outcome [10] was “inactive”, the outcome [11] was “inactive” and the outcome [12] was “inactive”. For the same compound, the outcome [13] was “inactive”, the outcome [14] was “inactive” and the outcome [15] was “inactive”. For the same compound, the outcome [16] was “inactive”, the outcome [18] was “inactive” and the outcome [19] was “inactive”.

With `CC(C)(C)C(=O)c1ccccc1` the outcome [1] was “inactive”, the outcome [2] was “inactive” and the outcome [3] was “inactive”. The outcome [4] was “inactive”, the outcome [5] was “inactive” and the outcome [6] was “inactive”. For the same compound, the outcome [7] was “inactive”, the outcome [8] was “inactive” and the outcome [9] was “inactive”. For the same compound, the outcome [10] was “inactive”, the outcome [11] was “inactive” and the outcome [12] was “inactive”. For the same compound, the outcome [13] was “inactive”, the outcome [14] was “inactive” and the outcome [15] was “inactive”. The outcome [16] was “inactive”, the outcome [17] was “inactive” and the outcome [18] was “inactive”. For the same compound, the outcome [19] was “inactive”.

In the case of `OCCN1CCNCC1`, the outcome [1] is reported as “inactive”, the outcome [2] is reported as “inactive” and the outcome [3] is reported as “inactive”. The outcome [4] was “inactive”, the outcome [5] was “inactive” and the outcome [6] was “inactive”. For the same compound, the outcome [7] was “inactive”, the outcome [8] was “inactive” and the outcome [9] was “inactive”. For the same compound, the outcome [10] was “inactive”, the outcome [11] was “inactive” and the outcome [12] was “inactive”. The outcome [13] was “inactive”, the outcome [14] was “inactive” and the outcome [16] was “inactive”. The outcome [17] was “inactive”, the outcome [18] was “inactive” and the outcome [19] was “inactive”.

For `CSc1nnc(C(C)(C)C)c(=O)[nH]1`, the outcome [1] was “inactive”, the outcome [2] was “inactive” and the outcome [3] was “inactive”. The outcome [4] was “inactive”, the outcome [5] was “inactive” and the outcome [6] was “inactive”. For the same compound, the outcome [7] was “inactive”, the outcome [8] was “inactive” and the outcome [9] was “inactive”. The outcome [10] was “inactive”, the outcome [11] was “inactive” and the outcome [12] was “inactive”. The outcome [13] was “inactive”, the outcome [14] was “inactive” and the outcome [15] was “inactive”. For the same compound, the outcome [16] was “inactive”, the outcome [17] was “inactive” and the outcome [18] was “inactive”. The outcome [19] was “inactive”.

With `C=C(C)C(=O)NCCCN(C)C` the outcome [1] was “inactive”, the outcome [2] was “inactive” and the outcome [3] was “inactive”. For the same compound, the outcome [4] was “inactive”, the outcome [5] was “inactive” and the outcome [6] was “inactive”. For the same compound, the outcome [7] was “inactive”, the outcome [8] was “inactive” and the outcome [9] was “inactive”. For the same compound, the outcome [10] was “inactive”, the outcome [11] was “inactive” and the outcome [12] was “inactive”. For the same compound, the outcome [13] was “inactive”, the outcome [15] was “inactive” and the outcome [16] was “inactive”. For the same compound, the outcome [17] was “inactive”, the outcome [18] was “inactive” and the outcome [19] was “inactive”.

With `COc1c(Cl)c(Cl)c(Cl)c(Cl)c1Cl` the outcome [1] was “inactive”, the outcome [2] was “inactive” and the AC50 [3] was 27.7 µM (active). For the same compound, the outcome [4] was “inactive”, the outcome [5] was “inactive” and the outcome [6] was “inactive”. The outcome [7] was “inactive”, the outcome [8] was “inactive” and the outcome [9] was “inactive”. The outcome [10] was “inactive”, the outcome [11] was “inactive” and the outcome [12] was “inactive”. The outcome [13] was “inactive”, the outcome [15] was “inactive” and the outcome [16] was “inactive”. The outcome [17] was “inactive”, the outcome [18] was “inactive” and the outcome [19] was “inactive”.
